# Test results taken from article PMC7862700, “An all-to-all approach to the identification of sequence-specific readers for epigenetic DNA modifications on cytosine”.
# Experiments:
# Test in all cases: DAPPL (digital affinity profiling via proximity ligation, sequencing); 10 mM Tris-HCl pH 7.5, 50 mM NaCl, 1 mM DTT, 4% glycerol, room temperature, 30 min; GST-TFs on glutathione beads, 16-mer random dsDNA library, 0.1% formaldehyde crosslink after washing; high values mean tight binding
# Settings in all cases: protein: recombinant; tags: N-terminal GST; dsDNA, one strand shown
# FLI1 = biological target: T1, FLI1 (Homo sapiens, UniProt Q01543 1-452)
# T1 sequence: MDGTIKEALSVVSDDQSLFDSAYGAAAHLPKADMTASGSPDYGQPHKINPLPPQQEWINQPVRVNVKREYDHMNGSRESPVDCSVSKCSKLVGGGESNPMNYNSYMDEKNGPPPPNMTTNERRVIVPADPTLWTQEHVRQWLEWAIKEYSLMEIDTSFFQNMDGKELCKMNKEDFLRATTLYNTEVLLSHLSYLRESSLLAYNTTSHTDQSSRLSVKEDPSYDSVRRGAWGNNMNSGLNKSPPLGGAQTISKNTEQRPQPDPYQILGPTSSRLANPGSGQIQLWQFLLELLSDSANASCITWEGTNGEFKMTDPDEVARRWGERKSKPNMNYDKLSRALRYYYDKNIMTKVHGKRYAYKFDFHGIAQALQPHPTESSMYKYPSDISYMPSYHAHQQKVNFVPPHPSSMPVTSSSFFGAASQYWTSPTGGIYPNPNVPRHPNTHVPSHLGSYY
# Outline: (§1)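 Human transcription factors fused to GST were expressed in yeast, captured on glutathione beads, given DNA barcodes and pooled with a GST-only negative control. Pools were incubated with 200 nmole of a 16-mer random double-stranded DNA library in Tris/NaCl/DTT/glycerol buffer at room temperature for 30 min. They were then washed, crosslinked with 0.1% formaldehyde, proximity-ligated (BsaI/T4 ligase, 1 h, 37 °C), PCR-amplified and sequenced on an Illumina NextSeq500. Binding signal is each 6-mer's read frequency for a factor divided by its frequency for the GST control.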
# ELK1 = biological target: T2, ELK1 (Homo sapiens, UniProt P19419 1-428)
# T2 sequence: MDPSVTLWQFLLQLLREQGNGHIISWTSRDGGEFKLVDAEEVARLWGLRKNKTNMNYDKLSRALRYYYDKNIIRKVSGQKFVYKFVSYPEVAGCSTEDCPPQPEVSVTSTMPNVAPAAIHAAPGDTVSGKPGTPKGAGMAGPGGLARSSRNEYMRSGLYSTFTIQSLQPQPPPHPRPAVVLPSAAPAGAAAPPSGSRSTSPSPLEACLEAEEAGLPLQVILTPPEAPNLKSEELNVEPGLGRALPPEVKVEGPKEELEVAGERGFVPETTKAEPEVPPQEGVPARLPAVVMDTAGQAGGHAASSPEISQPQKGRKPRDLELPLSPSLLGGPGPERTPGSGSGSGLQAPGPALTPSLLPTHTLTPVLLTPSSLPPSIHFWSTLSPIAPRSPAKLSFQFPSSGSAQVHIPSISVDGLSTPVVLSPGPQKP
# Outline: as §1
# GABPA = biological target: T3, GABPA (Homo sapiens, UniProt Q06546 1-454)
# T3 sequence: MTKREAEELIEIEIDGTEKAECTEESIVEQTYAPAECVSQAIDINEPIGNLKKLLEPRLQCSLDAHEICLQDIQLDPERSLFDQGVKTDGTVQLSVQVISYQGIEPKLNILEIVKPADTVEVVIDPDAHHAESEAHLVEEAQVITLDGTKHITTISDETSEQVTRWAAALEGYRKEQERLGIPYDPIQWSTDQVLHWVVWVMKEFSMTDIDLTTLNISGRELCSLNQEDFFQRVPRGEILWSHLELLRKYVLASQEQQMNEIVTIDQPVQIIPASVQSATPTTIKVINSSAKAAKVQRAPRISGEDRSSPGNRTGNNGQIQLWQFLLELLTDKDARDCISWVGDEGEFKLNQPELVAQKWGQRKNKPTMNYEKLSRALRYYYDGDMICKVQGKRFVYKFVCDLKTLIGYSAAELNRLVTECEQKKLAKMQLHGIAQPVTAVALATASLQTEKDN
# Outline: as §1
# ERG = biological target: T4, ERG (Homo sapiens, UniProt P11308 1-479)
# T4 sequence: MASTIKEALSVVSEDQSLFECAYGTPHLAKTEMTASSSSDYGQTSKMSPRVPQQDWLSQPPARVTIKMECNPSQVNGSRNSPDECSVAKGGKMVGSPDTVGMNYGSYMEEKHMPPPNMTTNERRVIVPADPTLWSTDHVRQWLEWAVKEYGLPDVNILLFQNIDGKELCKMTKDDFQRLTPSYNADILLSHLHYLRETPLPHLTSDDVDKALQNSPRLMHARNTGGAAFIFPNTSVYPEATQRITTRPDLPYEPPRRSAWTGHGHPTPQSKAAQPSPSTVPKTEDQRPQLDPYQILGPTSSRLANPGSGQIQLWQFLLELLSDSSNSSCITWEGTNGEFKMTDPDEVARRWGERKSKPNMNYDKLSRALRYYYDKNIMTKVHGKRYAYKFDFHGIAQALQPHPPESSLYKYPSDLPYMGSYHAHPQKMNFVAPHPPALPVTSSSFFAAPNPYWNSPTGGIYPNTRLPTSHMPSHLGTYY
# Outline: as §1
# ELF1 = ELF1 (Homo sapiens, UniProt P32519 1-619)
# Outline: as §1
# EHF = biological target: T5, EHF (Homo sapiens, UniProt Q9NZC4 1-300)
# T5 sequence: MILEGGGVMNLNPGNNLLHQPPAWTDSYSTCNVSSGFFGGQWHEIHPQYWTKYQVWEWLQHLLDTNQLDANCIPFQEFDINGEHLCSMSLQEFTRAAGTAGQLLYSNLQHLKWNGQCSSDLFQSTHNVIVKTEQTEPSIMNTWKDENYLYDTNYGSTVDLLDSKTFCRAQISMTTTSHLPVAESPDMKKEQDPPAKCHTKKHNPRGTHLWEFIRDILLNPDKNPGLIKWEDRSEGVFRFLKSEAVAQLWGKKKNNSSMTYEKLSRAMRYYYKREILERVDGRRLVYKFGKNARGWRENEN
# Outline: as §1
# SPI1 = SPI1 (Homo sapiens, UniProt P17947 1-270)
# Outline: as §1
# SPIB = SPIB (Homo sapiens, UniProt Q01892 1-262)
# Outline: as §1
# ELK3 = biological target: T6, ELK3 (Homo sapiens, UniProt P41970 1-407)
# T6 sequence: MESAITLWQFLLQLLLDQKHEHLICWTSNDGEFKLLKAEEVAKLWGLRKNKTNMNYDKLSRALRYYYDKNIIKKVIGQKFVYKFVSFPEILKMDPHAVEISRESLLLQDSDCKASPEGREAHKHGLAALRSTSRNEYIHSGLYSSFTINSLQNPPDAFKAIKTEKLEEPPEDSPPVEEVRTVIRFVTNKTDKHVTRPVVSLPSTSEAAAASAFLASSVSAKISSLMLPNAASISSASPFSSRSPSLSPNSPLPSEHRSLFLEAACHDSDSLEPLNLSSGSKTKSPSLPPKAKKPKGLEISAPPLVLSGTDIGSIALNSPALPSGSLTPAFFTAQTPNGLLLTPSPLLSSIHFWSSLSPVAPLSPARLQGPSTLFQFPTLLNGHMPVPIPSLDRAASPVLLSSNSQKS
# Outline: as §1
# FEV = biological target: T7, FEV (Homo sapiens, UniProt Q99581 1-238)
# T7 sequence: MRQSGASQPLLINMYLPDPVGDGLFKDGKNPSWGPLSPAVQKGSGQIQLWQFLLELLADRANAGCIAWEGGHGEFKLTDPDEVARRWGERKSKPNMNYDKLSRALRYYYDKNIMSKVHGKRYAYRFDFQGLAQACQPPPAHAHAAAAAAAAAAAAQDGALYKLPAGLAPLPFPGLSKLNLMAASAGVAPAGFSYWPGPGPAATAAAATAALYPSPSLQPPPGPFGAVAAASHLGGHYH
# Outline: as §1
# ETV5 = ETV5 (Homo sapiens, UniProt P41161 1-510)
# Outline: as §1
# SPIC = biological target: T8, SPIC (Homo sapiens, UniProt Q8N5J4 1-248)
# T8 sequence: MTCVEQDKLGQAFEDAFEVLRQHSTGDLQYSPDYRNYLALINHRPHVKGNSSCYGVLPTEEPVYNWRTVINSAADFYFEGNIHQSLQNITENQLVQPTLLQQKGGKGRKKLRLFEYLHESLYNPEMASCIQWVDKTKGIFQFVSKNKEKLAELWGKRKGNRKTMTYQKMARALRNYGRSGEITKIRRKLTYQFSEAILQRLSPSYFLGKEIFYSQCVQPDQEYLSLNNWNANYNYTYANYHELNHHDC
# Outline: as §1
# ELF4 = ELF4 (Homo sapiens, UniProt Q99607 1-663)
# Outline: as §1
# ELK4 = biological target: T9, ELK4 (Homo sapiens, UniProt P28324-2 1-405)
# T9 sequence: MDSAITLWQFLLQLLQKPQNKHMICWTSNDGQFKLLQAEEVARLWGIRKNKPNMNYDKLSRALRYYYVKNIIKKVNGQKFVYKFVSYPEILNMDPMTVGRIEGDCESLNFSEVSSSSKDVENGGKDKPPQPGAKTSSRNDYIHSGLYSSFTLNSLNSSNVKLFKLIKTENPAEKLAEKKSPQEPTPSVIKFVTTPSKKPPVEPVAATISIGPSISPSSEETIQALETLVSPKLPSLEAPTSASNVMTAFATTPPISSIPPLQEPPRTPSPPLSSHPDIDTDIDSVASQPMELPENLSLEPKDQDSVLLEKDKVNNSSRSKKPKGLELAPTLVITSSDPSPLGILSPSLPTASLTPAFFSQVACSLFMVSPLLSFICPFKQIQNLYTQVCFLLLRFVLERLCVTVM
# Outline: as §1
# ETV2 = biological target: T10, ETV2 (Homo sapiens, UniProt O00321 1-342)
# T10 sequence: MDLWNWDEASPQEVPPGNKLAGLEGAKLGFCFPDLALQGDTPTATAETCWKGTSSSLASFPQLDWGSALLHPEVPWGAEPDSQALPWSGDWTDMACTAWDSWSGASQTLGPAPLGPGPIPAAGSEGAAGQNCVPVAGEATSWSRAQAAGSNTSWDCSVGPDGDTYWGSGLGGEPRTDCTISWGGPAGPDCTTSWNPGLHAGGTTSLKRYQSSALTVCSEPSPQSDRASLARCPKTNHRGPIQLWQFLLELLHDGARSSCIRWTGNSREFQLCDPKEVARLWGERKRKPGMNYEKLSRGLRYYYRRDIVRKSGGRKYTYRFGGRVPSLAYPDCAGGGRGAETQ
# Outline: as §1
# ELF3 = biological target: T11, ELF3 (Homo sapiens, UniProt P78545 1-371)
# T11 sequence: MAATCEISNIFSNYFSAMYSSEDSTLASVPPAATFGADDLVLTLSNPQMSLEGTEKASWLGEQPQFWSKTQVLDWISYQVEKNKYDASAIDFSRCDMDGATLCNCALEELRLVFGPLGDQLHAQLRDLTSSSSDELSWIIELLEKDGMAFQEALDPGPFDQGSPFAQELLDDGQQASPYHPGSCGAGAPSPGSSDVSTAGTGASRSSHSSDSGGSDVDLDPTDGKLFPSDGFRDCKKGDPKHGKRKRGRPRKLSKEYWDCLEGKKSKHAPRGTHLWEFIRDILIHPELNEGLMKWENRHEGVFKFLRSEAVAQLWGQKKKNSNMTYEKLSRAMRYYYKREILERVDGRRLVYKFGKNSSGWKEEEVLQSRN
# Outline: as §1
# ETV1 = ETV1 (Homo sapiens, UniProt P50549 1-477)
# Outline: as §1
# SPIB, sequence (Q01892 whole entry): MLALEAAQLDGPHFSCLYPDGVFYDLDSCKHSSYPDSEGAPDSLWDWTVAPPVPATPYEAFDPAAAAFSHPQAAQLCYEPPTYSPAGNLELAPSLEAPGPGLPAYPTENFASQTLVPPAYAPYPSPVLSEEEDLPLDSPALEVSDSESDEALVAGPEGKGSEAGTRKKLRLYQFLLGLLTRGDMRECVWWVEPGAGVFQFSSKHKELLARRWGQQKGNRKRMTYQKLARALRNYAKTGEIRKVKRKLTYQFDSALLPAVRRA
# ETV1, sequence (P50549 whole entry): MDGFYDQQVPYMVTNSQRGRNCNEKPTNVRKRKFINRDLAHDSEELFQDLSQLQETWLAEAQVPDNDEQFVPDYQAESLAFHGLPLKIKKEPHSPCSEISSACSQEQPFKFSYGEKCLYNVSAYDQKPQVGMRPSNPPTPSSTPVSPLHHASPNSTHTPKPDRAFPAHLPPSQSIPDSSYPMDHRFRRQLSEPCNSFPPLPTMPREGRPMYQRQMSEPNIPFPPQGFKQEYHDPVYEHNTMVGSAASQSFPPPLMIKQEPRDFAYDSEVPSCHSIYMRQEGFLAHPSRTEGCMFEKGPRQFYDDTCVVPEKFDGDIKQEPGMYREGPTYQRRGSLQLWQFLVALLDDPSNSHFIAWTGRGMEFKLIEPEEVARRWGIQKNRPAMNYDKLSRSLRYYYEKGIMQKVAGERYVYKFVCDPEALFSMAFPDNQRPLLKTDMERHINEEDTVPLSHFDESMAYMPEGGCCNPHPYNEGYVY
# ELF1, sequence (P32519 whole entry): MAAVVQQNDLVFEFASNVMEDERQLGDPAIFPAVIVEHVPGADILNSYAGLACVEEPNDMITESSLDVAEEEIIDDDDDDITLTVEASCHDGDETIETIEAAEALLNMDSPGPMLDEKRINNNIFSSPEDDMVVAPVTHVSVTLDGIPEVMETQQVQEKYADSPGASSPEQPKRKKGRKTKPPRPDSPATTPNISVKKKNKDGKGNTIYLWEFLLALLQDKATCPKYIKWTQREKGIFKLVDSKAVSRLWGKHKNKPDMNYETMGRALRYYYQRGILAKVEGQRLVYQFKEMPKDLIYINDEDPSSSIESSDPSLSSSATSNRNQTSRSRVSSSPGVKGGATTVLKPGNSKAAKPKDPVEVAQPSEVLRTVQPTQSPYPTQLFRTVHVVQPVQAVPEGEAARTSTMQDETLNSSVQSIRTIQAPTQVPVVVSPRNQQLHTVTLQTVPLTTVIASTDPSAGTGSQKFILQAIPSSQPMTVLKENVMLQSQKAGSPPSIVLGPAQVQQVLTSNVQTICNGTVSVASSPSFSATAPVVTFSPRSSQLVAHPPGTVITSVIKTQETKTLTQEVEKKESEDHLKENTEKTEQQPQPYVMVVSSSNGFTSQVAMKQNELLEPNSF
# ETV5, sequence (P41161 whole entry): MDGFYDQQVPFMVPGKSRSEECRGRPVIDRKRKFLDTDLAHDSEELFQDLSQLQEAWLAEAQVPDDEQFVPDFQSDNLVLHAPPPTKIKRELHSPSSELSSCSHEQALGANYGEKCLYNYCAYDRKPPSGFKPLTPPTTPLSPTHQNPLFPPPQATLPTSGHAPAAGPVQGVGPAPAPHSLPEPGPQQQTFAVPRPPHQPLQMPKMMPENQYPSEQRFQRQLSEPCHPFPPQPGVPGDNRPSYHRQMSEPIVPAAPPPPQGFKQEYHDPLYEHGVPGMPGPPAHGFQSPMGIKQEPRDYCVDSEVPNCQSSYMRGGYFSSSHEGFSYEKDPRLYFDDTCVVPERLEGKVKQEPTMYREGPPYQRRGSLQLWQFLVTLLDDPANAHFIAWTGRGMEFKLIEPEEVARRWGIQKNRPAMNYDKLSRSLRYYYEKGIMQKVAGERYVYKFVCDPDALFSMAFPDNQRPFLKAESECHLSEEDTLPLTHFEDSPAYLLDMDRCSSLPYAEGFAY
# ELF4, sequence (Q99607 whole entry): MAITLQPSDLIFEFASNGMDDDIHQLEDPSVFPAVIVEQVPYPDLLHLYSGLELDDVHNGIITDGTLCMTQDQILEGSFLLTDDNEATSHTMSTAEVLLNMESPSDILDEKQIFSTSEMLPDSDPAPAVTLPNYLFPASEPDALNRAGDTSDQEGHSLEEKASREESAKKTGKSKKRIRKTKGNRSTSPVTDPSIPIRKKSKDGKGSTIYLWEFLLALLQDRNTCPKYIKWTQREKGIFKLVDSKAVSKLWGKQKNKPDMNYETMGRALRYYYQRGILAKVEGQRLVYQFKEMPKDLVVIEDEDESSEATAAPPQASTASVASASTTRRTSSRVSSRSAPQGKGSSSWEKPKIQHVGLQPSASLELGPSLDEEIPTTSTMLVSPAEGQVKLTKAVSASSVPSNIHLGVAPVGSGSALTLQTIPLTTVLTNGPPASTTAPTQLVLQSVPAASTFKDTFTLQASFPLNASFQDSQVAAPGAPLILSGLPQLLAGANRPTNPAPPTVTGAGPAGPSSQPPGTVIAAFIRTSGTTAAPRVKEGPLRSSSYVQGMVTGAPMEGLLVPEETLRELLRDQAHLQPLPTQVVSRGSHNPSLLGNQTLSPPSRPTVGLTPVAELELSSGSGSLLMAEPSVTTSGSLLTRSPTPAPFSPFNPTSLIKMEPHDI
sequence,measurement,setting,value
GGATGC,binding signal,FLI1,"1.11 fold enrichment (6-mer frequency, TF over GST control)"
same,binding signal,ELK1,"1.06 fold enrichment (6-mer frequency, TF over GST control)"
same,binding signal,GABPA,"1.1 fold enrichment (6-mer frequency, TF over GST control)"
same,binding signal,ERG,"1.16 fold enrichment (6-mer frequency, TF over GST control)"
same,binding signal,ELF1,"1 fold enrichment (6-mer frequency, TF over GST control)"
same,binding signal,EHF,"1.24 fold enrichment (6-mer frequency, TF over GST control)"
same,binding signal,SPI1,"1.11 fold enrichment (6-mer frequency, TF over GST control)"
same,binding signal,SPIB,"1.28 fold enrichment (6-mer frequency, TF over GST control)"
same,binding signal,ELK3,"1.23 fold enrichment (6-mer frequency, TF over GST control)"
same,binding signal,FEV,"1.29 fold enrichment (6-mer frequency, TF over GST control)"
same,binding signal,ETV5,"1.27 fold enrichment (6-mer frequency, TF over GST control)"
same,binding signal,SPIC,"1.2 fold enrichment (6-mer frequency, TF over GST control)"
same,binding signal,ELF4,"1.09 fold enrichment (6-mer frequency, TF over GST control)"
same,binding signal,ELK4,"1.13 fold enrichment (6-mer frequency, TF over GST control)"
same,binding signal,ETV2,"1.06 fold enrichment (6-mer frequency, TF over GST control)"
same,binding signal,ELF3,"1.13 fold enrichment (6-mer frequency, TF over GST control)"
same,binding signal,ETV1,"1.2 fold enrichment (6-mer frequency, TF over GST control)"
